PubChem BioAssay (NCI)
About 83,000 compounds went through this panel and 20% of them were active in at least one assay; those are over-represented in the sample as a whole.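 Cell lines were cultured in 96-well plates, exposed to a single compound concentration, and assessed for percent growth 48 hours later.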 A number with no mark means an inactive call. The calls were made as follows: active = growth percent below 10; inactive = the rest.

Each compound was assayed on SK-OV-3 ovarian (assay: NCI-60 one-dose screen, 48 h (100 = growth as untreated, 0 = no growth, -100 = all killed)). Details: 10 µM unless noted.
In the case of O=C([O][Sn]([O]C(=O)c1ccccn1)([c]1ccccc1)[c]1ccccc1)c1ccccn1, the growth is reported as 99.7%.
Work on CC(C)(C)N1CCC1C(N)=O (stereo not given) yielded a growth of 104%.
CC(C)(C)n1cc(-c2ccnc(NCCCNS(=O)(=O)c3ccc(Cl)cc3)c2)c(-c2cccc(O)c2)n1 gave a growth of 37.4%.
With O=C(Nc1ccc(NCCN2CCOCC2)nc1)c1ccc([N+](=O)[O-])cc1 the growth was 107%.
COc1cc(-c2ncn(/C=C\C(=O)OC(C)C)n2)cc(C(F)(F)F)c1 was tested, and the growth was 28.1%.
Compound O=C(NNC(=O)N1c2ccccc2C=Cc2ccccc21)c1ccccc1 has a growth of 112%.
In the case of CC(C)(C)n1cc(-c2ccnc(NCCNS(=O)(=O)c3ccc(Cl)cc3)c2)c(-c2cccc(O)c2)n1, the growth is reported as 90.4%.
Clc1ccccc1-c1nc2ccccc2[nH]1 gave a growth of 103%.
For CC(C)(C)n1cc(-c2ccnc(NCCNS(=O)(=O)c3ccc(C(F)(F)F)cc3)c2)c(-c2cccc(O)c2)n1, the growth was 86.3%.
Compound CC(=O)Oc1csc(N(C(C)=O)c2cc(C(=O)O)cc(C(=O)O)c2)n1 has a growth of 111%.
For COc1ccncc1S(=O)(=O)NC(=O)Nc1ccc(Cl)c(Cl)c1, the growth was 114%.
COc1ccc(-c2nc(/C=N/Nc3cc(C)nc4ccc(Cl)cc34)c(C)o2)cc1 showed a growth of 92.5%.
COc1ccc(C(=O)N2NC(=O)/C(=C/c3ccccc3F)N=C2c2ccccc2)cc1 gave a growth of 112%.
CCOC(=O)CC(=O)OC gave a growth of 101%.
For CN1C=CN(Cc2ccc(-c3ccccn3)nc2)[CH-]1.CN1C=CN(Cc2ccc(-c3ccccn3)nc2)[CH-]1.[Au+3], the growth was 75.4%.
